In PubChem BioAssay (NCI):
This is part of a sample that, as a whole, favours compounds with a hit. Of some 83,000 tested, about 20% had one in any assay.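 Activity criterion: percent growth below 10, measured after cells in 96-well plates were exposed to a single compound concentration for 48 hours.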 Values without a mark were called inactive. Calls of active or inactive are those of the source.

Each molecule was assayed on K-562 leukemia (assay: NCI-60 one-dose screen, 48 h (100 = growth as untreated, 0 = no growth, -100 = all killed)). Settings: 10 µM unless noted.

| Structure (SMILES) | growth |
| --- | --- |
| Cc1ccc(-c2onc3c(=O)[nH]nc(-c4ccccc4)c23)cc1 | 14.7% |
| O=C1CSC(=S)N1CCc1ccc(O)cc1 | 58.2% |
| CNC(=O)c1cc(Oc2ccc(NC(=O)Nc3ccc(Cl)c(OC(F)(F)F)c3)c(F)c2)ccn1 | 6.83% (active) |
| N#C/C(=C\c1ccc(-c2ccc(Cl)c(Cl)c2)o1)c1nc(-c2ccco2)cs1 | 113% |
| O=S(=O)(Nc1ccc(OC(F)F)cc1)c1ccc(-c2cnc(C3CC3)o2)cc1 | 19.8% |
| O=C1Nc2cc(-c3ccc(O)cc3)ccc2/C1=C/c1ccc[nH]1 | 3.69% (active) |
| CON1C(=O)CC[C@]2(C)[C@H]3CC[C@@H]4C([C@@]5(C)CCC(=O)O5)CC[C@@]4(C)[C@]3(C)CC[C@H]2C1(C)C (some centres undefined) | 83% |
| Cn1cc(C(=O)c2nc(-c3c[nH]c4ccc(Br)cc34)no2)c2cc(F)ccc21 | 102% |
| COc1ccc(-n2nc(C)c3c(Nc4ccc(NC(=O)Nc5cccc(C(F)(F)F)c5)cc4)ncnc32)cc1 | 4.37% (active) |
| CC(C)C1=C[C@@]23CC[C@@H]4[C@](C)(CCC[C@@]4(C)C(=O)N4CCCNCC4)[C@H]2C[C@@H]1[C@H]1C(=O)CCC(=O)[C@H]13 | 93.5% |
| C#CCOc1ccc2ncnc(N3CCC(NC(=O)CCl)CC3)c2c1 | 81.5% [8.25 µM] |
| Cc1ccc(NC(=O)/C=C/c2ccccc2)c(C(N)=O)c1 | 13.1% |
| COc1ccc(/C=C\c2cc(OC)c(OC)c(OC)c2)cc1OC(=O)c1cccc(Cn2cc(CCOC(=O)[C@H](N)Cc3cn(C)c4ccccc34)nn2)c1 | 4.84% (active) |
| O=C1c2ccccc2C(=O)c2c1ccc1[nH]c(-c3cccs3)nc21 | 80.7% |
| CN1CCN(Cc2ccc(NC(=O)c3cncc(C#Cc4cncn5ccnc45)c3)cc2C(F)(F)F)CC1 | 4.35% (active) |
| CC(C)(C)c1cc(/C=N\NC(=O)/C=C/C=C/c2ccc3c(c2)OCO3)c(O)c(C(C)(C)C)c1 | 59.9% |
| CCCc1cc(=O)n2c(C(=O)Nc3ccc(F)cc3)c(C(=O)Nc3ccc(F)cc3)sc2n1 | 75.1% [30 µM] |
| O=C(O)COc1ccc(Cl)cc1C1CCCCC1 | 91.8% |
| NC(=O)c1cc(Br)ccc1NC(=O)/C=C/c1ccccc1 | 15% |
| Cc1nn(-c2ccc(F)cc2)c2ncnc(Oc3ccc(NC(=O)Nc4ccc(Cl)c(C(F)(F)F)c4)cc3)c12 | 105% |

| Structure (SMILES) | growth |
| --- | --- |
| CSc1nc(-c2cccc(NC(=O)CCl)c2)c(C#N)c(=O)n1C | 11.4% |
| CCCCN(CCCC)CCCn1c(-c2ccccc2)ccc1-c1ccccc1 | 52.2% |
| Cc1c(/C=C/[N+](=O)[O-])ccc2c1[nH]c1ccccc12 | 91.6% |
| c1ccc(Cn2cc(-c3nc4ccccc4s3)c3cccnc32)cc1 | 129% |
| O=C(N/N=C/c1c[nH]c2ccccc12)c1cc(-c2ccccc2)on1 | 55.4% |
| CCCn1c(=O)[nH]c(N)c([C@H]2c3ccccc3Oc3[nH]c(=O)n(CCC)c(=O)c32)c1=O | 52.6% |
| CC(=O)O[C@H]1[C@@H]2OC(=O)C(CSc3ccccc3)[C@@H]2C[C@H]2O[C@]2(C)CC/C=C(\C)CCC[C@@H]1C (some centres undefined) | 63.1% |
| O=C1Nc2ccc(Br)cc2C12Oc1ccccc1C1CC(c3ccc(F)cc3)=NN12 (centres undefined) | 84.7% |
| C=C1c2nc3ccccc3n2C=C(c2cccc(Cl)c2)N1Cc1ccc(OC)cc1 | 0.532% (active) |
| C#CC(F)(F)[C@]1(O)CC[C@H]2[C@@H]3CCC4=CC(=O)CCC4=C3[C@@H](c3ccc(C(C)=O)cc3)C[C@@]21C | 61.4% |
| CC(=O)O[C@H]1CC[C@]2(C)[C@H]3CC=C4[C@@H]5CC(C)(C)CC[C@]5(C(=O)NCCNCCNCCN)CC[C@@]4(C)[C@]3(C)CC[C@H]2C1(C)C | -11.3% (active) |
| COc1ccc(-c2cc(NC(=O)Nc3ccc4ncsc4c3)no2)cc1 | 101% |
| CCN(CC)c1ccc(-c2cc(-c3cc(OC)c(OC)c(OC)c3)nc(N3CCOCC3)c2C#N)cc1 | 1.69% (active) |
| CC1=CC(=NN=c2cc(C)n([O-])c(C)c2)C=C(C)[N+]1=O | 85% |
| Cc1ccc2oc(=O)cc(C3c4ccc([nH]4)C(c4cc(=O)oc5ccc(C)cc45)c4ccc([nH]4)C(c4cc(=O)oc5ccc(C)cc45)c4ccc([nH]4)C(c4cc(=O)oc5ccc(C)cc45)c4ccc3[nH]4)c2c1 (centres undefined) | -26% (active) |
| COc1cc2c(cc1-c1c(C)noc1C)ncc1nc(C3CCOCC3)n([C@@H](C)COC(F)F)c12 | 34.2% |
| Cc1[nH]c(-c2cc(N)ccc2Cl)c2c1C(=O)CCCC2 | 23.2% |
| O=S(=O)(Nc1ccc(Br)c(Cl)c1)c1ccc(-c2cnc(C3CC3)o2)cc1 | 10.2% |
| C=CC(=O)Nc1cccc(-c2nc(SC)nc(NCCN3CCOCC3)c2C#N)c1 | 87.7% |
